Compounds without any hit were thinned out: in the full panel of roughly 83,000, 20% have a hit.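 Single-concentration screen, 48 h exposure, 96-well plates. Endpoint: percent growth. Below 10 = active.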 Values without a mark were called inactive. Calls of active or inactive are those of the source.
Legend:
Test in all cases: NCI-60 one-dose screen, 48 h (100 = growth as untreated, 0 = no growth, -100 = all killed)
HCT-15 colon = details: 10 µM unless noted
HT29 colon = details: 10 µM unless noted
SNB-75 CNS = details: 10 µM unless noted
SNB-19 CNS = details: 10 µM unless noted
U251 CNS = details: 10 µM unless noted
PC-3 prostate = details: 10 µM unless noted
SK-MEL-5 melanoma = details: 10 µM unless noted
UACC-62 melanoma = details: 10 µM unless noted
LOX IMVI melanoma = details: 10 µM
SK-MEL-28 melanoma = details: 10 µM unless noted
SK-MEL-2 melanoma = details: 10 µM unless noted
EKVX NSCLC = details: 10 µM unless noted
SN12C renal = details: 10 µM unless noted
UO-31 renal = details: 10 µM unless noted
TK-10 renal = details: 10 µM unless noted
ACHN renal = details: 10 µM unless noted
CAKI-1 renal = details: 10 µM unless noted
A498 renal = details: 10 µM unless noted
CCRF-CEM leukemia = details: 10 µM unless noted
MOLT-4 leukemia = details: 10 µM unless noted

| Structure (SMILES) | growth (HCT-15 colon) | growth (HT29 colon) | growth (SNB-75 CNS) | growth (SNB-19 CNS) | growth (U251 CNS) | growth (PC-3 prostate) | growth (SK-MEL-5 melanoma) | growth (UACC-62 melanoma) | growth (LOX IMVI melanoma) | growth (SK-MEL-28 melanoma) | growth (SK-MEL-2 melanoma) | growth (EKVX NSCLC) | growth (SN12C renal) | growth (UO-31 renal) | growth (TK-10 renal) | growth (ACHN renal) | growth (CAKI-1 renal) | growth (A498 renal) | growth (CCRF-CEM leukemia) | growth (MOLT-4 leukemia) |
| --- | --- | --- | --- | --- | --- | --- | --- | --- | --- | --- | --- | --- | --- | --- | --- | --- | --- | --- | --- | --- |
| Cc1ccc(-c2nc(C#N)c(S(=O)(=O)N3CCN(S(=O)(=O)c4ccccc4)CC3)o2)cc1 | -85.8% (active) | -56% (active) | 103% | 74.9% | 24.3% | 52.3% | 0.485% (active) | 18.5% | -92.2% (active) | 18.9% | 48% | 63.1% | 3.58% (active) | -67.7% (active) | 81.2% | -36.9% (active) | 47% | 123% | -33.6% (active) | -20.5% (active) |
| O=C(Cn1nc(-c2ccccc2)ccc1=O)N/N=C/c1ccc(N2CCOCC2)cc1 | 97.2% | 113% | 96.4% | 89.9% | 93.2% | 102% | 92.4% | 83.7% | 102% | 104% | 98.1% | 95.3% | 94.9% | 75.8% | 103% | 95.7% | 90.8% | 84% | 92.5% | 98.1% |
| C#C[C@]1(O)CC[C@H]2[C@@H]3CC=C4c5sc(-c6ccc(O)c(O)c6)nc5CC[C@]4(C)[C@H]3CC[C@@]21C | -82.2% (active) | -80.2% (active) | -81.4% (active) | -89.4% (active) | -94.3% (active) | -58.9% (active) | -98.4% (active) | -74.7% (active) | -92.9% (active) | -80.3% (active) | -97.9% (active) | -74.4% (active) | -89.5% (active) | -93.8% (active) | -44.9% (active) | -88.9% (active) | -51.2% (active) | -88.5% (active) | -27.9% (active) | -48% (active) |
| O=c1oc2ccccc2cc1-c1csc(N2N=C(c3ccccc3)CC2c2ccc(N3CCOCC3)cc2)n1 (stereo not given) | 96.6% | 117% | 101% | 116% | 109% | 102% | 105% | 92.2% | 86.7% | 109% | 101% | 96.1% | 107% | 73.8% | 159% | 99.2% | 90.6% | 153% | 96.6% | 95.9% |
| CCOC(=O)/C=C/c1cccc2c1C(=O)NC(C)(c1cc3cc(Br)ccc3oc1=O)N2 (stereo not given) | 26.4% | 43.5% | 38.3% | 48.7% | 47.1% | 25.4% | 48.2% | 31.4% | 44.3% | 58.1% | 5.72% (active) | 43.8% | 53.3% | 19.8% | 58.4% | 28.1% | 20.2% | 59.8% | 36.8% | 30.4% |
| Cc1cccc(NC(=O)CN2CCN(c3ncnc4c3cnn4-c3ccccc3)CC2)c1 | 55.4% | 76.1% | 100% | 83.1% | 89% | 63.1% | 78.5% | 67.9% | 88.1% | 90.1% | 80.2% | 85.9% | 83.4% | 54.9% | 130% | 79.9% | 82.9% | 98% | 76.7% | 75% |
| Cc1ccc(C2=NN(c3nc(-c4cc5ccccc5oc4=O)cs3)C(c3ccc(C)cc3)C2)cc1 (stereo not given) | 91.7% | 124% | 96.2% | 94.7% | 99.9% | 99.9% | 101% | 91.2% | 91.2% | 123% | 104% | 93.6% | 104% | 68% | 163% | 102% | 88.2% | 127% | 101% | 98.5% |
| Cn1cc(-c2nc(N)nnc2-c2c[nH]c3ccc(Br)cc23)c2cc(Br)cnc21 | 3.67% (active) | -31.5% (active) | -0.672% (active) | 33.9% | 8.22% (active) | 3.39% (active) | -63.5% (active) | 8.26% (active) | 17.3% | 27.1% | 13.1% | 30.4% | 11.3% | 10.4% | 47.4% | 6.39% (active) | -8.15% (active) | -14.3% (active) | 0.493% (active) | -2.69% (active) |
| Nc1nc(-c2ccccc2)c(N=Nc2ccc([N+](=O)[O-])cc2Cl)s1 | 68.1% | 96.2% | 85.7% | 96.3% | 82.5% | 77.7% | 42.5% | 57.8% | 98% | 89.1% | 43.4% | 89.2% | 83.7% | 94.9% | 172% | 79.1% | 81.2% | 73.6% | 78.7% | 79% |
| CCCS(=O)(=O)N1CCCC(C(=O)Nc2nc3ccc(NC(=O)c4ccc(F)c(OC)c4F)cc3s2)C1 (stereo not given) | 37.1% | 54.2% | 64.1% | 63.7% | 51.5% | 37.3% | -41% (active) | 45.4% | 37.6% | 59.9% | 49.7% | 39.7% | 65.5% | 38.8% | 75.3% | 46.7% | 43.2% | 84.3% | 14.9% | 0.124% (active) |
| CCS(=O)(=O)N1CCCC(C(=O)Nc2nc3ccc(NC(=O)c4ccc(F)c(OC)c4F)cc3s2)C1 (stereo not given) | 51% | 69.2% | 62.5% | 78.9% | 65.9% | 50.6% | -7.02% (active) | 58.2% | 67.6% | 78.6% | 61.1% | 46.8% | 83.7% | 54.5% | 83.8% | 63.5% | 57.6% | 87.9% | 29.5% | 9.19% (active) |
| O=C1CCCc2cc(OCC(=O)N3CCCCC3)ccc2N1 | 105% | 127% | 101% | 99.7% | 107% | 109% | 104% | 105% | 97.1% | 119% | 111% | 104% | 114% | 92.9% | 104% | 107% | 96.7% | 114% | 98.4% | 102% |
| CNS(=O)(=O)c1ccc(Nc2ccc(C(F)(F)F)cc2)c(-c2cn(C)cn2)c1 | 34.5% | 49.6% | 90.9% | 49.5% | 51.1% | 57.6% | 60.1% | 37.1% | 43.1% | 74.8% | 63.8% | 49% | 41.9% | 9.13% (active) | 46.6% | 48.9% | 60.8% | 50.7% | 51.2% | 37.1% |
| COc1ccc(/C=C/c2nc3ccccc3nc2Nc2cccc(C)c2)cc1 | 104% | 101% | 99% | 98.5% | 96.1% | 96.5% | 95.7% | 83.4% | 108% | 108% | 102% | 89% | 92.7% | 78.4% | 173% | 98.3% | 72.9% | 118% | 98.7% | 82.7% |

Source: PubChem BioAssay (NCI)
